Source: PubChem BioAssay AID1159580 (chemical genetic matrix, 2015)
The whole screen tested about 5,500 compounds, of which about 2,000 (36%) were called active. Roughly 18% stayed inconclusive and do not appear here. Rule as the data show it: active = normalized growth mostly below about 0.91 (no sharp cut-off); inconclusive = no clear call, values can overlap the other calls; inactive = mostly above about 0.92. This is one part of the list.

Assay: chemical genetic growth profiling, strain panel (AID 1159580);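 also: tested at 20 µM; growth read once vehicle control cultures reached saturation at 30 °C; 1 = growth at the plate median or of vehicle wells; lower values mean less growth of the strain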
Settings: S. cerevisiae deletion strains, growth OD
[1] = locus YDL101C, strain DUN1, stronger effect = lower value
[2] = locus YHR030C, strain SLT2, stronger effect = lower value

Measured: normalized growth

CCc1ccn2cc(Nc3ccccc3Cl)nc2c1
inactive: locus YAR019C, strain CDC15, stronger effect = lower value 0.983 | locus YBL105C, strain PKC1, stronger effect = lower value 0.976 | locus YBR135W, strain CKS1, stronger effect = lower value 0.98 | locus YBR136W, strain MEC1, stronger effect = lower value 0.968 | locus YBR160W, strain CDC28, stronger effect = lower value 0.971 | locus YDL017W, strain CDC7, stronger effect = lower value 0.974 | locus YDL028C, strain MPS1, stronger effect = lower value 0.98 | [1] 0.982 | locus YDL108W, strain KIN28, stronger effect = lower value 0.976 | locus YDL132W, strain cdc53, stronger effect = lower value 0.985 | locus YDL214C, strain PRR2, stronger effect = lower value 0.945 | locus YDR052C, strain DBF4, stronger effect = lower value 0.993 | locus YDR054C, strain cdc34, stronger effect = lower value 0.959 | locus YDR226W, strain ADK1, stronger effect = lower value 0.985 | locus YDR477W, strain SNF1, stronger effect = lower value 0.947 | locus YER123W, strain YCK3, stronger effect = lower value 0.898 | locus YER133W, strain GLC7, stronger effect = lower value 0.947 | locus YFL009W, strain cdc4, stronger effect = lower value 0.983 | locus YFL029C, strain CAK1, stronger effect = lower value 0.98 | locus YFR003C, strain YPI1, stronger effect = lower value 0.973 | locus YFR019W, strain FAB1, stronger effect = lower value 0.948 | locus YFR028C, strain CDC14, stronger effect = lower value 0.978 | locus YGR040W, strain KSS1, stronger effect = lower value 0.91 | locus YGR052W, strain FMP48, stronger effect = lower value 1.01 | locus YGR092W, strain DBF2, stronger effect = lower value 0.898 | [2] 0.965 | locus YHR079C, strain IRE1, stronger effect = lower value 0.96 | locus YHR082C, strain KSP1, stronger effect = lower value 0.998 | locus YHR205W, strain SCH9, stronger effect = lower value 0.959 | locus YIL147C, strain SLN1, stronger effect = lower value 0.973 | locus YJL095W, strain BCK1, stronger effect = lower value 0.96 | locus YJL128C, strain PBS2, stronger effect = lower value 0.967 | locus YJL157C, strain FAR1, stronger effect = lower value 0.906 | locus YJR016C, strain ILV3, stronger effect = lower value 0.987 | locus YJR066W, strain TOR1 (second series), stronger effect = lower value 0.895 | locus YJR066W, strain TOR1, stronger effect = lower value 0.973 | locus YKL048C, strain ELM1, stronger effect = lower value 0.984 | locus YKL067W, strain YNK1, stronger effect = lower value 0.962 | locus YKL101W, strain HSL1, stronger effect = lower value 0.949 | locus YKL193C, strain SDS22, stronger effect = lower value 0.979 | locus YKL203C, strain TOR2, stronger effect = lower value 0.973 | locus YLR113W, strain HOG1, stronger effect = lower value 0.916 | locus YLR133W, strain CKI1, stronger effect = lower value 0.928 | locus YLR403W, strain SFP1, stronger effect = lower value 0.886 | locus YML070W, strain DAK1, stronger effect = lower value 0.917 | locus YMR001C, strain CDC5, stronger effect = lower value 0.978 | locus YMR205C, strain PFK2 (second series), stronger effect = lower value 0.966 | locus YMR277W, strain FCP1, stronger effect = lower value 0.981 | locus YNL006W, strain LST8, stronger effect = lower value 0.997 | locus YNL020C, strain ARK1, stronger effect = lower value 0.94 | locus YNL161W, strain CBK1, stronger effect = lower value 0.98 | locus YNL183C, strain NPR1, stronger effect = lower value 0.973 | locus YNL207W, strain RIO2, stronger effect = lower value 0.972 | locus YNL222W, strain SSU72, stronger effect = lower value 0.973 | locus YNL307C, strain MCK1 (second series), stronger effect = lower value 0.917 | locus YOL078W, strain AVO1, stronger effect = lower value 0.981 | locus YOL136C, strain PFK27, stronger effect = lower value 0.926 | locus YOR061W, strain CKA2, stronger effect = lower value 0.963 | locus YOR119C, strain RIO1, stronger effect = lower value 0.985 | locus YOR231W, strain MKK1, stronger effect = lower value 0.905 | locus YOR329C, strain SCD5, stronger effect = lower value 0.972 | locus YPL031C, strain PHO85, stronger effect = lower value 0.911 | locus YPL153C, strain RAD53, stronger effect = lower value 0.912 | locus YPL204W, strain HRR25, stronger effect = lower value 0.921 | locus YPL209C, strain IPL1, stronger effect = lower value 0.976 | locus YPL256C, strain CLN2, stronger effect = lower value 0.917 | locus YPR025C, strain CCL1, stronger effect = lower value 0.983 | locus YPR106W, strain ISR1, stronger effect = lower value 0.971 | locus YPR111W, strain DBF20, stronger effect = lower value 0.97 | strain NNK1, stronger effect = lower value 0.981 | strain TSCII, stronger effect = lower value 0.983

CC(=O)c1ccc(-c2cccs2)s1
inactive: locus YAL013W, strain DEP1, stronger effect = lower value 0.95 | locus YBR229C, strain ROT2, stronger effect = lower value 0.963 | [1] 0.944 | locus YDL134C, strain PPH21, stronger effect = lower value 0.999 | locus YDR150W, strain NUM1, stronger effect = lower value 0.953 | locus YEL061C, strain CIN8, stronger effect = lower value 0.939 | locus YGR078C, strain PAC10, stronger effect = lower value 0.989 | locus YHR087W, strain rtc3, stronger effect = lower value 0.992 | locus YJL187C, strain SWE1, stronger effect = lower value 0.978 | locus YJR075W, strain HOC1, stronger effect = lower value 0.995 | locus YLR058C, strain SHM2 (second series), stronger effect = lower value 0.972 | locus YLR262C, strain YPT6, stronger effect = lower value 0.855 | locus YML094W, strain GIM5, stronger effect = lower value 0.887 | locus YMR219W, strain ESC1, stronger effect = lower value 0.981 | locus YMR263W, strain SAP30, stronger effect = lower value 1 | locus YMR307W, strain GAS1, stronger effect = lower value 0.95 | locus YNL128W, strain TEP1, stronger effect = lower value 0.98 | locus YNL298W, strain CLA4 (second series), stronger effect = lower value 0.901 | locus YNL322C, strain KRE1, stronger effect = lower value 0.985 | locus YNR030W, strain Alg12, stronger effect = lower value 0.966 | locus YPL055C, strain LGE1, stronger effect = lower value 0.9 | locus YPL241C, strain CIN2, stronger effect = lower value 0.869 | locus YPR135W, strain CTF4, stronger effect = lower value 0.69
active: [2] 0.58 | locus YLR039C, strain RIC1, stronger effect = lower value 0.777 | locus YLR085C, strain ARP6, stronger effect = lower value 0.606 | locus YNL153C, strain GIM3, stronger effect = lower value 0.878
